Reference: PubChem BioAssay
Calls of active or inactive are those of the source.

Legend:
[1] = optical density shifts of acrAB sulA E. coli – strain DRC41, OD650, 48 h, E. coli filamentation inducer project, primary screen (AID 1152); settings: higher = more signal, called active from +8 up or from −8 down;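 further: E. coli MC1000 strain DRC41 lacking acrAB efflux pump and sulA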
[2] = probe aLefty1 binding on compound microarray – biochemical, small-molecule microarray, 635/667 nm fluorescence, primary screen (AID 1153); settings: higher = more signal;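 further: score merges spot fluorescence with signal-to-noise ratio from the scanned slide images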
[3] = plasmodial surface anion channel blockers, osmotic lysis – cell-based, P. falciparum Indochina, OD700, 1 h, primary screen (AID 1154); settings: P. falciparum Indochina infected RBC osmotic lysis, higher = more signal, called active from +8 up or from −8 down
[4] = plasmodial surface anion channel blockers, osmotic lysis – cell-based, P. falciparum Indochina, OD700, 2 h, primary screen (AID 1155);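 further: lysis reports solute entry through the parasite surface anion channel PSAC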; settings: P. falciparum Indochina infected erythrocytes, higher = more signal, called active from +8 up or from −8 down
[5] = changes in parasitized red cell lysis, either direction – P. falciparum Indochina, OD700, 3 h, PSAC antagonist project, primary screen (AID 1156); settings: P. falciparum-infected erythrocytes, osmotic lysis, higher = more signal, called active from +8 up or from −8 down
[6] = plasmodial surface anion channel blockers, osmotic lysis – cell-based, P. falciparum Indochina, OD700, 18 h, primary screen (AID 1157); settings: P. falciparum Indochina infected erythrocytes, osmotic lysis OD700, 18 h; higher = more signal, called active from +8 up or from −8 down
[7] = S6 kinase pathway phospho-S6 level changes – cell-based, A549, cytoblot, luminescence, serum-stimulated, primary screen (AID 1158); settings: 5 h, higher = more signal;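 further: serum-stimulated A549 lung adenocarcinoma cells; signal is phosphorylated S6 detected by cytoblot immunostaining with HRP secondary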
[8] = target: NADPH oxidase 2 (Homo sapiens) (UniProt P04839); assay: compounds shifting NOX2 Amplex Red fluorescence – cell-based, HEK293-NOX2, PMA-stimulated, NOX inhibitor project, primary screen (AID 1159); settings: 45 min, higher = more signal, called active from +8 up or from −8 down; further: test concentration not given here
[9] = target: NADPH oxidase 4 (Homo sapiens) (UniProt Q9NPH5); assay: compounds shifting NOX4 Amplex Red fluorescence – cell-based, HEK293-NOX4, tetracycline-induced, NOX inhibitor project, primary screen (AID 1160); settings: HEK293-NOX4, Amplex Red H2O2 fluorescence, 45 min; higher = more signal, called active from +8 up or from −8 down
[10] = target: NADPH oxidase 5 (Homo sapiens) (UniProt Q96PH1); assay: compounds shifting NOX5 Amplex Red fluorescence – cell-based, HEK293-NOX5, NOX inhibitor project, primary screen (AID 1161); settings: HEK293-NOX5, ionomycin, 45 min, higher = more signal
[11] = compound effects on lung adenocarcinoma cell viability – A549, calcein-AM fluorescence, 48 h, basal, profiling panel (AID 1162); settings: higher = more signal; further: test concentration not given here
[12] = compound effects on differentiated 3T3-L1 adipocyte viability – cell-based, 3T3-L1 adipocytes, calcein-AM fluorescence, 48 h, basal, profiling panel (AID 1163); settings: 3T3-L1 adipocytes viability, higher = more signal; further: test concentration not given here
[13] = compound effects on hepatocellular carcinoma cell viability – HepG2, calcein-AM fluorescence, 48 h, basal, profiling panel (AID 1164); settings: higher = more signal; further: test concentration not given here
[14] = compound effects on multiple myeloma cell viability – MM1S, calcein-AM fluorescence, 48 h, basal, profiling panel (AID 1165); settings: higher = more signal;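 further: viability of MM1S multiple myeloma cells under basal unstimulated conditions; test concentration not given here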
[15] = calcein-AM signal in unstimulated myeloma cells – cell-based, calcein-AM fluorescence, 48 h, PK04 Diversity Set, profiling panel (AID 1166); settings: RPMI8226 myeloma viability, higher = more signal;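 further: cells grown under basal conditions without added stimulus; test concentration not given here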
[16] = JC-1 mitochondrial signal, unstimulated HepG2 cells – cell-based, JC-1 fluorescence, 24 h, 100 nL compound, profiling panel (AID 1167); settings: HepG2 mitochondrial potential, higher = more signal; further: test concentration not given here
[17] = JC-1 mitochondrial signal, unstimulated adipocytes – cell-based, JC-1 fluorescence, 3T3-L1 adipocytes, 24 h, 100 nL compound, profiling panel (AID 1168); settings: JC-1 mitochondrial fluorescence, higher = more signal, called active from +8 up or from −8 down; further: test concentration not given here
[18] = JC-1 mitochondrial signal, unstimulated myeloma cells – cell-based, JC-1 fluorescence, RPMI8226, 24 h, 100 nL compound, profiling panel (AID 1169); settings: JC-1 mitochondrial potential fluorescence, higher = more signal; further: test concentration not given here
[19] = JC-1 mitochondrial signal, unstimulated MM1S myeloma – cell-based, JC-1 fluorescence, 24 h, 100 nL compound, profiling panel (AID 1170); settings: MM1S mitochondrial potential, higher = more signal; further: test concentration not given here
[20] = resazurin metabolic signal in A549 cells – cell-based, resazurin fluorescence, 24 h, PK04 Diversity Set, profiling panel (AID 1171); settings: A549 viability, higher = more signal, called active from +8 up or from −8 down; further: test concentration not given here

Chain of NADPH oxidase 2 (Homo sapiens) (P04839 whole entry, looked up): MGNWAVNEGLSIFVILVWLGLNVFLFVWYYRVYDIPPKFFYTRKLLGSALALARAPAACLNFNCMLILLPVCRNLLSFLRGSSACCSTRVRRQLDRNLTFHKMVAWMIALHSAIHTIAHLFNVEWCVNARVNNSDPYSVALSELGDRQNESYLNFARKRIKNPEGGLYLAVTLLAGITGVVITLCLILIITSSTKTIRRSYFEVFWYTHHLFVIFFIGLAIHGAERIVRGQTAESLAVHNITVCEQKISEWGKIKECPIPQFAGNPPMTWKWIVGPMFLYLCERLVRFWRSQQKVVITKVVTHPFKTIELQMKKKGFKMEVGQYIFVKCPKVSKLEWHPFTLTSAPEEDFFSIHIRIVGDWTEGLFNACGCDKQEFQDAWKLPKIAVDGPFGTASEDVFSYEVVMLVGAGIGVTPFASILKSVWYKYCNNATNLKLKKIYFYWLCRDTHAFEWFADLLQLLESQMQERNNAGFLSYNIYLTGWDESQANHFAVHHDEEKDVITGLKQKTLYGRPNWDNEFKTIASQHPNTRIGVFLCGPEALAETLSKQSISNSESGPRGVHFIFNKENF
Chain of NADPH oxidase 5 (Homo sapiens) (Q96PH1 whole entry, looked up): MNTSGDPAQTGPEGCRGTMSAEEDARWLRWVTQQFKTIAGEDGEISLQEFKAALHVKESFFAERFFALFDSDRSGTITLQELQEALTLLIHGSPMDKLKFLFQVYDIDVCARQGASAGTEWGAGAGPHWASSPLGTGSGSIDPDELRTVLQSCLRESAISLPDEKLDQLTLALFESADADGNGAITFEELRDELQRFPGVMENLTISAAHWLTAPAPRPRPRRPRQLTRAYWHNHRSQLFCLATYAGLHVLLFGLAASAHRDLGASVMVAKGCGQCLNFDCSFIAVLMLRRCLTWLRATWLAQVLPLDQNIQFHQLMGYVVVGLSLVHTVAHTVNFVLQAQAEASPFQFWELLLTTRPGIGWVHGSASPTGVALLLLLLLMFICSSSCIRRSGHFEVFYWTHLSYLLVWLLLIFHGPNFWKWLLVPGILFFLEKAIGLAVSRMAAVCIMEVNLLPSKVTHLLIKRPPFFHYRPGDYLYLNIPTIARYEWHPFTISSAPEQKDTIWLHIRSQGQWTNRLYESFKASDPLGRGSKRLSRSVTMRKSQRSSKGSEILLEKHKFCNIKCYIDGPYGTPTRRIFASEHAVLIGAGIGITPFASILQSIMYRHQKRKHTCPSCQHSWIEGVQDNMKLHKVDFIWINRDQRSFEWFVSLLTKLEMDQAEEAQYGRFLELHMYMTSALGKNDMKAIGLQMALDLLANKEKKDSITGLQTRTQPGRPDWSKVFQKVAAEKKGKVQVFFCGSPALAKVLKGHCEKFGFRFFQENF
Chain of NADPH oxidase 4 (Homo sapiens) (Q9NPH5 whole entry, looked up): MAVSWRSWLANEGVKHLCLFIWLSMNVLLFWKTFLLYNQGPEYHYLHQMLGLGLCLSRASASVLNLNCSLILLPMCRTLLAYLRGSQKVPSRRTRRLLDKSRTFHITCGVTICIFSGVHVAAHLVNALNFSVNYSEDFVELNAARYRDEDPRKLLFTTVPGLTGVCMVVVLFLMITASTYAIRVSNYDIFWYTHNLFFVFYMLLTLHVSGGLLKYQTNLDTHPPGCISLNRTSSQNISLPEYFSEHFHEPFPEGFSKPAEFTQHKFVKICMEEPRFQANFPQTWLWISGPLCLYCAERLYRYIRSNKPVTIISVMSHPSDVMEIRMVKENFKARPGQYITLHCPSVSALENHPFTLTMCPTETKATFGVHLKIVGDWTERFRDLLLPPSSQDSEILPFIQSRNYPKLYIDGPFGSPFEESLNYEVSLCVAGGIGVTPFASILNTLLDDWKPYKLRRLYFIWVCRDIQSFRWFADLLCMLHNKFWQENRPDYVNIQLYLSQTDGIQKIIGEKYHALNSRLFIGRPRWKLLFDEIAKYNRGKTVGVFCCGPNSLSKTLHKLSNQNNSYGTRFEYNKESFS

Row | SMILES | z-score [1] | composite z-score [2] | z-score [3] | z-score [4] | z-score [5] | z-score [6] | z-score [7] | z-score [8] | z-score [9] | z-score [10] | z-score [11] | z-score [12] | z-score [13] | z-score [14] | z-score [15] | z-score [16] | z-score [17] | z-score [18] | z-score [19] | z-score [20]
1 | CCCNC(=O)[C@@]1(Sc2ccc(C)cc2)CC(=O)N(Cc2ccccc2Cl)[C@@H]1c1ccc(CO)cc1 | 2.06 (inactive) | 0.369 | 3.09 (inactive) | -0.114 (inactive) | -1.35 (inactive) | -0.772 (inactive) | 3.71 | -0.773 (inactive) | -0.99 (inactive) | -0.176 | 0.648 | 2.79 | -0.597 | 0.189 | 0.154 | 0.00317 | 0.0754 (inactive) | 0.653 | 0.368 | 0.644 (inactive)
2 | COc1ccc([Si](C)(C)[C@@H]2[C@@H](CCO)O[C@]3(C(=O)N(Cc4ccccc4)c4ccccc43)[C@H]2C)cc1 | 1.25 (inactive) | -0.0143 | 1.13 (inactive) | 0.81 (inactive) | 0.117 (inactive) | 0.353 (inactive) | 0.779 | 1.57 (inactive) | -0.523 (inactive) | 1.84 | -0.617 | 0.725 | -0.495 | -1.22 | -2.05 | 2.34 | 0.358 (inactive) | -0.181 | 0.849 | -1.69 (inactive)
3 | O=C1c2ccccc2[C@](Cc2ccccc2I)(C(=O)NCc2ccccc2)[C@H](c2ccc(CO)cc2)N1Cc1ccccc1C(F)(F)F | 1.73 (inactive) | -0.103 | 1.62 (inactive) | -0.664 (inactive) | -0.345 (inactive) | -1.24 (inactive) | 0.524 | 0.617 (inactive) | -0.738 (inactive) | 2.32 | 0.582 | 1.06 | 0.185 | -0.698 | 0.0474 | 1.11 | 0.789 (inactive) | 0.467 | 0.463 | 0.584 (inactive)
4 | Cc1ccc(S(=O)(=O)N[C@H]2COC(=O)CC=C[C@H](C)COC(=O)N[C@@H](C)C(=O)CC=C[C@@H]2C)cc1 | 0.0157 (inactive) | -0.191 | 1.3 (inactive) | 0.678 (inactive) | 1.1 (inactive) | 0.451 (inactive) | 1.87 | 0.142 (inactive) | -1.45 (inactive) | -0.213 | -0.235 | 0.538 | 0.984 | 0.399 | -0.558 | 1.27 | 0.946 (inactive) | -0.614 | 0.809 | 0.333 (inactive)
5 | COCCOC(=O)N1C(=O)[C@@]2(c3cc(C#CC4=CCCCC4)ccc31)[C@H](C(=O)NC[C@H](O)c1ccccc1)[C@H]1C(=O)O[C@H](c3ccccc3)[C@H](c3ccccc3)N1[C@@H]2c1ccccc1OCCO | -0.499 (inactive) | 0.705 | 3.23 (inactive) | 1.95 (inactive) | -0.032 (inactive) | 1.78 (inactive) | -0.178 | 1.53 (inactive) | 0.911 (inactive) | 1.2 | -1.03 | -0.383 | -3.29 | -3.21 | -4.04 | -1.46 | 2.6 (inactive) | -0.804 | -1.67 | -1.43 (inactive)
6 | O=C1C2C=CC(C(O)C#Cc3ccccc3)N(Nc3ccccc3)C2C(=O)N1c1ccccc1 (stereo not given) | -0.559 (inactive) | -0.025 | 4.69 (inactive) | 1.8 (inactive) | 0.537 (inactive) | 1.49 (inactive) | -0.964 | -0.432 (inactive) | -4.44 (inactive) | -1.09 | -0.284 | -1.26 | -0.374 | 0.0195 | -0.619 | -1.53 | -0.869 (inactive) | -0.449 | -0.41 | 0.0504 (inactive)
7 | CO[C@H]1COC(=O)[C@H](C)NC(=O)CC=C[C@@H](C)[C@H](NS(=O)(=O)c2ccc(C)cc2)COC(=O)CC=C[C@@H]1C | -0.154 (inactive) | -0.232 | 0.868 (inactive) | 0.41 (inactive) | 0.229 (inactive) | 0.33 (inactive) | 0.356 | 0.734 (inactive) | 0.631 (inactive) | 0.971 | -0.199 | 1.76 | -0.261 | 0.436 | 0.769 | 0.645 | -0.236 (inactive) | -0.081 | 0.753 | 0.317 (inactive)
8 | C=CC(=O)O[C@@H](Cc1ccccc1)[C@H]1C2C=CCCC=C2CN1Cc1cccc(Cl)c1 (stereo not given in full) | 3.24 (inactive) | -0.378 | 1.35 (inactive) | 0.893 (inactive) | 0.781 (inactive) | 0.182 (inactive) | 0.711 | -0.192 (inactive) | 0.758 (inactive) | 0.467 | 1.07 | 0.392 | 0.216 | -3.14 | -2.84 | 0.687 | 0.0156 (inactive) | -0.233 | 0.453 | 1.11 (inactive)
9 | COC(=O)[C@@]1(Cc2ccccc2)[C@H]2c3cc(C(=O)N4CCCC4)n(CCN4CNCC4=O)c3C[C@H]2CN1C(=O)c1ccccc1 | -1.1 (inactive) | 0.0176 | -0.469 (inactive) | -1.05 (inactive) | 0.423 (inactive) | -1.63 (inactive) | 0.212 | 0.122 (inactive) | 1.61 (inactive) | 0.595 | -0.626 | 0.337 | -0.509 | 0.312 | 0.261 | -0.314 | 0.251 (inactive) | -0.185 | -0.777 | 0.0269 (inactive)
